Anthrax LF inh2: blocks Bacillus anthracis lethal factor protease. multiplex microsphere protease cleavage assay, LF. inhibition, % at 10 µM. 360,000 compounds, 0.12% hits. AID 588501; also: plate controls were buffer without enzyme for full effect and enzyme alone for no effect
Target sequence (P15917 whole entry, looked up): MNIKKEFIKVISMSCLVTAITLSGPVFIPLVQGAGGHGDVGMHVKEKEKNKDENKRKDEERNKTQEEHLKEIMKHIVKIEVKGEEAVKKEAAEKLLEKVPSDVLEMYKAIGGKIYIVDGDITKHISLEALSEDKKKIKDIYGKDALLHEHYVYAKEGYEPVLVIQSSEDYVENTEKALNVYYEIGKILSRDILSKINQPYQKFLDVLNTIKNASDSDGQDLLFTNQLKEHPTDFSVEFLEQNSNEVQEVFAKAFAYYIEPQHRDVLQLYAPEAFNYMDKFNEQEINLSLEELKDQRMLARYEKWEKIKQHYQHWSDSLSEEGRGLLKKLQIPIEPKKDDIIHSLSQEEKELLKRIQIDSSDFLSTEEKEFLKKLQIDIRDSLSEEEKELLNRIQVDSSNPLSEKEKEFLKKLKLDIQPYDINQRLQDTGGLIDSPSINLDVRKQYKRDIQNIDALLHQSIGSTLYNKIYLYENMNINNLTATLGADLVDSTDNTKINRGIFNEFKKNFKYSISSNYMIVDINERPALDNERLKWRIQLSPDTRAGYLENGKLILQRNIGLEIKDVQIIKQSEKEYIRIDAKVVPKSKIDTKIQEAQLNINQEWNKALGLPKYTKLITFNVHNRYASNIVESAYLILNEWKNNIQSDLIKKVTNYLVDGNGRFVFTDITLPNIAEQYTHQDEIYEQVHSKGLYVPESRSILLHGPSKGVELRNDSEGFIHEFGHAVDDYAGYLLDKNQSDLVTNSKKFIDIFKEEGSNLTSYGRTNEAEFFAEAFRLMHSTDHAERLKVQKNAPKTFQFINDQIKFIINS
BoNT F protease: BoNT F light chain protease inhibition; inhibition, % at 10 µM; Multiplex microsphere protease cleavage assay, flow cytometry; 360,000 compounds, 0.22% hits; in the data active = inhibition above about 35%, passing the limit was not always enough; inconclusive = no clear call, values can overlap the other calls; also: plate controls were buffer without enzyme for full effect and enzyme alone for no effect
3CLpro inhibitor: SARS-CoV 3CLpro protease inhibition | P0C6X7 | 290,000 compounds, 0.14% hits | recombinant SARS-CoV 3CLpro, quenched FRET peptide cleavage | inhibition, % at 6 µM; in the data active = inhibition above about 12%
DUSP3 inh: inhibitors of human VHR1 phosphatase (DUSP3); recombinant VHR phosphatase, pNPP absorbance; inhibition, % at 13.3 µM; 290,000 compounds, 0.52% hits; AID 1654; in the data active = inhibition above about 50%
Bead autofluor: counter-screen for toxin protease inhibitors: compound fluorescence. compound autofluorescence counterscreen, microsphere flow cytometry; active compounds read high. fluorescence intensity (no concentration beside the values). 360,000 compounds, 3.1% hits. AID 624483; in the data active = fluorescence intensity above about 16000; inconclusive = no clear call, values can overlap the other calls
BoNT A protease: blocks Botulinum neurotoxin A light chain protease; multiplex microsphere protease substrate cleavage, flow cytometry; inhibition, % at 10 µM; 360,000 compounds, 0.17% hits; also: plate controls were buffer without enzyme for full effect and enzyme alone for no effect
Numbers without * were called inactive. Only some compounds are listed: those with a hit (about 3.9% of all), similar ones and a draw of the others. Rule as the data show it, unless noted: active = inhibition above about 30%; inconclusive = no clear call, values can overlap the other calls; inactive = below that.

Screening CN(C)c1cccc(NC(=O)c2cccc3c(-c4ccc(F)c(F)c4)coc23)c1 returned Anthrax LF inh2 -8, BoNT F protease -6, Bead autofluor 3835 and BoNT A protease -1.
COc1cccc(Oc2ncnc(N)c2[N+](=O)[O-])c1 was read as Anthrax LF inh2 -8, BoNT F protease inconclusive, 3CLpro inhibitor -2, DUSP3 inh -14, Bead autofluor 4886 and BoNT A protease -9.
`Cc1cc2ccccc2c(=O)n1CC(=O)NCC(=O)N1CCN(c2cccc(Cl)c2)CC1` gave Anthrax LF inh2 -3, BoNT F protease -1, 3CLpro inhibitor 0, DUSP3 inh 22, Bead autofluor 20243* and BoNT A protease inconclusive.
`CC1Oc2ccccc2N(CC(=O)Nc2ccccc2F)C1=O` (configuration not stated) gave Anthrax LF inh2 -7, BoNT F protease -21, 3CLpro inhibitor 0, DUSP3 inh 6, Bead autofluor 3785 and BoNT A protease -3.
`O=S(=O)(Nc1cccnc1Cl)c1ccc2c(c1)OCCO2` gave Anthrax LF inh2 -2, BoNT F protease -3, 3CLpro inhibitor 4, DUSP3 inh 21, Bead autofluor 16615* and BoNT A protease inconclusive.
O=C1CC(SCCO)C(=O)N1c1ccccc1 (configuration not stated) was read as Anthrax LF inh2 -2, BoNT F protease -2, 3CLpro inhibitor 11, DUSP3 inh 21, Bead autofluor 23642* and BoNT A protease -1.
Screening O=C(c1cc(F)ccc1F)C1CCCN(C(=O)c2ccc3nccnc3c2)C1 (configuration not stated) returned Anthrax LF inh2 2, BoNT F protease 4, 3CLpro inhibitor -9, DUSP3 inh 24, Bead autofluor 4786 and BoNT A protease 5.
Screening CC(Cn1cncn1)C(=O)N1CCN(S(=O)(=O)c2ccc(Cl)cc2)CC1 (configuration not stated) returned Anthrax LF inh2 4, BoNT F protease 15, 3CLpro inhibitor -3, DUSP3 inh 36, Bead autofluor 3633 and BoNT A protease -2.
O=C(NC1CCN(Cc2nnnn2CCc2ccccc2)CC1)c1ccccc1F was read as Anthrax LF inh2 -2, BoNT F protease 5, 3CLpro inhibitor 4, DUSP3 inh -8, Bead autofluor 22189* and BoNT A protease 3.
For COc1ccc(-c2csc(NC(=O)C3=COCCO3)n2)c(OC)c1 the results were Anthrax LF inh2 4, BoNT F protease 2, Bead autofluor 4704 and BoNT A protease 5.
CC1CCCC(C)N1CC(C)(C)NS(=O)(=O)c1ccc(Cl)cc1 (configuration not stated) was read as Anthrax LF inh2 -16, BoNT F protease 6, 3CLpro inhibitor 0, DUSP3 inh 19, Bead autofluor 9270 and BoNT A protease 1.
Screening CC(C)(C)C(=O)Nc1nnc(CSCc2ccccc2F)s1 returned Anthrax LF inh2 -2, BoNT F protease 1, 3CLpro inhibitor 1, DUSP3 inh 3, Bead autofluor 19760* and BoNT A protease 1.
COc1ccc(C(=O)N/N=C/C2CC=CCC2)cc1OC (configuration not stated) was read as Anthrax LF inh2 1, BoNT F protease -1, 3CLpro inhibitor 2, DUSP3 inh -24, Bead autofluor 4129 and BoNT A protease 0.
`CCOC(=O)CSc1nc2ccccc2c(=O)n1CC1COc2ccccc2O1` (configuration not stated) gave Anthrax LF inh2 -5, BoNT F protease -5, 3CLpro inhibitor 1, DUSP3 inh 20, Bead autofluor 22016* and BoNT A protease -3.
CC(C(=O)Nc1ccc(C(=O)O)cc1)N1C(=O)c2ccccc2C1=O (configuration not stated) was read as Anthrax LF inh2 -2, BoNT F protease -2, 3CLpro inhibitor -2, DUSP3 inh 29, Bead autofluor 20892* and BoNT A protease 0.
CCC(=O)Nc1nonc1-c1nc2ccccc2n1Cc1ccc(Cl)c(Cl)c1 was read as Anthrax LF inh2 -5, BoNT F protease 2, Bead autofluor 5464 and BoNT A protease -1.
CC(C)(C)NC(=O)CN(C(=O)CS(=O)CC(=O)Nc1ccc(F)cc1)c1cccc(F)c1 (configuration not stated) was read as Anthrax LF inh2 0, BoNT F protease 4, 3CLpro inhibitor 3, DUSP3 inh 6, Bead autofluor 4227 and BoNT A protease 1.
Cc1csc(=O)n1CCC(=O)OCC(=O)c1ccc(Br)cc1 was read as Anthrax LF inh2 0, BoNT F protease -1, Bead autofluor 5665 and BoNT A protease 0.

From PubChem BioAssay
